A number with no mark means an inactive call. Results filed as inconclusive are left out. Calls of active or inactive are those of the source. Unless noted, calls come from the whole dose curve; as a rule, active = well fitted curve in the direction sought with a large enough effect; inconclusive = small, poorly fitted or top-dose-only effect, or another doubt; inactive = no such curve, though single readings can be large; an effect the other way counts as inactive or inconclusive.

The nature of assay [1]: AP1 Signaling Pathway (AID 357; active = well fitted curve in either direction with a large enough effect, not every such curve was filed as active;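 note: ME-180 reporter cells stimulated with EGF at its EC50 level; % is set by controls: 0 for no effect and ±100 for the full control effect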). The gist of the method: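 Read-out was the 460nm/530nm emission ratio (excitation 405nm) after CCF4 loading for 2.5 hours at room temperature. Cells carried an AP-1-driven beta-lactamase reporter, were stimulated with EC50 EGF plus compound for 5 hours, and AC50 values came from titrations.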
The nature of assay [2]: NFAT Signaling Pathway (AID 444; active = well fitted curve in either direction with a large enough effect, not every such curve was filed as active;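 note: carbachol stimulus at about its EC50 of 1 µM final; % is set by controls: 0 for no effect and ±100 for the full control effect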). The note with it: Jurkat NFAT-bla M1, carbachol, beta-lactamase ratio, 5 h; at 17.2 µM (top of the series) unless noted. The gist of the method: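 Jurkat cells with NFAT-driven β-lactamase reporter and co-expressed M1 receptor, stimulated with carbachol (final 1 uM, ~EC50), compound titration, 5 h at 37 °C. CCF4 loaded 1 h at RT; 460/530 nm ratio gave %activity and AC50.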

The nature of assay [3]: Stat Signaling Pathway (AID 446; active = well fitted curve in either direction with a large enough effect, not every such curve was filed as active;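 note: ME-180 cervical cancer cells given 40 pM IL-6 alongside compound; SIE-controlled beta-lactamase reporter measured as 460/530 nm FRET emission ratio; % is set by controls: 0 for no effect and ±100 for the full control effect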). The gist of the method: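 Overnight-plated ME-180 cells bearing a STAT Inducible Element beta-lactamase reporter; 5 h co-exposure to compound and 40 pM IL-6; values normalized to 300 pM IL-6 and 125 nM JAK inhibitor controls.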
Assay [4] addresses Glucocorticoid receptor (Homo sapiens) (UniProt P04150). Kind of assay: GR-GFP Redistribution (AID 450;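 active = compounds whose dose series gives a full or clear partial fitted curve of increased nuclear translocation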; note: potency is the fitted concentration of half-maximal effect). The note with it: U2OS GR-GFP nuclear translocation, laser cytometry, 2 h.
Assay [5] has the same target. Kind of assay: GR-EFC Redistribution (AID 451; calls by dose curve; note: potency is the fitted concentration of half-maximal effect). The note with it: CHO-K1 GR-EFC translocation, beta-gal luminescence, 2 h. The gist of the method:
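CHO-K1 cells expressing nuclear EA and GR-ED fragments of b-gal; compounds titrated up to 46 uM final, 2 h at 37 C. GR nuclear translocation read as complemented b-gal luminescence after 1 h RT detection.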

Assay [6] deals with Mitogen-activated protein kinase 10 (Mus musculus) (UniProt Q61831). Kind of assay: JNK3 AlphaScreen Assay (AID 530; active = well fitted curve in either direction with a large enough effect, not every such curve was filed as active;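 note: kinase came from lysate of stimulated human HepG2 cells; signal reports phosphorylation of biotinylated GST-cJun 1-79 at Ser73 with 10 µM ATP; % is set by controls: 0 for no effect and ±100 for the full control effect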). Put shortly: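 Activity was read by AlphaScreen after JNK3-containing HepG2 lysate (cytokine pre-activated) phosphorylated biotinylated GST-cJun with 10 uM ATP at room temperature. Phospho-Ser73 cJun antibody with Protein-A acceptor beads provided detection.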
(In general: Alpha assays give light when donor and acceptor beads are brought close together.)

For assay [7], the target named is Cytochrome P450 1A2 (Homo sapiens) (UniProt P05177). Kind of assay: p450-cyp1a2 (AID 410; calls by dose curve; note: potency is the fitted concentration of half-maximal effect). The gist of the method:
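O-Demethylation of luciferin 6' methyl ether by human CYP1A2 is monitored as luciferase luminescence. Substrate sits at Km (100uM); enzyme is 20nM. Values are scaled to 57 uM furafylline as maximal inhibition.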

Assay [8] in a line: Cell Viability - BJ (AID 421; calls by dose curve;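 note: potency is the fitted concentration of half-maximal effect; cells exposed to compound for 40 hours at 37 °C before readout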). The note with it: BJ fibroblast viability, qHTS. The gist of the method: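 Quantitative HTS: ATP depletion in BJ cells after 40 hr compound exposure in complete culture medium, detected with CellTiter-Glo; AC50 from standard Hill fits.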
Assay [9] in a line: Cell Viability - Jurkat (AID 426;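 active = dose-dependent loss of cell ATP signal giving a full or clear fitted curve, ranked by lower potency value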;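 note: potency is the fitted concentration of half-maximal effect; cells exposed to compound for 40 hours at 37 °C before ATP read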). The note with it: qHTS. Put shortly:
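Cells of the human T-cell leukemia line Jurkat (E6-1) are seeded at 5000 per well, treated with compound across a concentration range for 40 hours at 37 °C, then lysed with CellTiter-Glo; luminescence reports ATP.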

Assay [10] can be described thus: Cell Viability - Hek293 (AID 427;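 active = compounds whose dose-response curve shows a full or clear partial loss of cell viability, called from curve shape rather than a numeric limit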;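 note: potency is the fitted concentration of half-maximal effect; cells exposed to compound for 40 hours at 37 °C before reading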). The note with it: qHTS. Put shortly:
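AC50 values derive from Hill-modelled concentration-response of ATP-based luminescence, normalized between DMSO-only and 100 uM tamoxifen controls. Cells were exposed in complete culture medium for 40 hr at 37 °C before detection.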
(In qHTS, concentration-response curves come from the screen itself.)

Assay [11] in a line: Cell Viability - HepG2 (AID 433; calls by dose curve;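 note: potency is the fitted concentration of half-maximal effect; potency for ATP loss meaning cytotoxicity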). The note with it: qHTS. The gist of the method: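 Cytotoxicity is scored as loss of intracellular ATP in HepG2 cells exposed to compounds for 40 h. Concentration-response curves, normalized to DMSO and 100 uM tamoxifen, give AC50 values.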
The nature of assay [12]: Cell Viability - MRC5 (AID 434; calls by dose curve;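 note: potency is the fitted concentration of half-maximal effect; potency reflects cytotoxicity seen as loss of intracellular ATP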). The note with it: MRC5 lung fibroblast viability, qHTS. The gist of the method:
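ATP luminescence read-out (CellTiter-Glo, 20 min RT) after 40 hr, 37 °C compound exposure of 1500 MRC5 cells/well. Data normalized to DMSO (basal) and 100 uM tamoxifen (100% inhibition); AC50 from standard Hill equation.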

A short description of assay [13]: Cell Viability - SK-N-SH (AID 435; calls by dose curve;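 note: potency is the fitted concentration of half-maximal effect; compound exposure lasted 40 h at 37 °C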). The note with it: SK-N-SH neuroblastoma cell viability qHTS. The gist of the method:
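Cells seeded at 1500 per well and incubated 5 hr at 37 °C. Compound added, then 40 hr at 37 °C. CellTiter-Glo added, 20 min at room temperature, luminescence read.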

The nature of assay [14]: Cell Viability - N2a (AID 540).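 Note: plate controls were DMSO alone for no effect and tamoxifen control for full effect; nearly all actives have a fitted effect of over 45% in size.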 The note with it: N2a mouse neuroblastoma cell viability; at 92.2 µM (top of the series). Put shortly:
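Cytotoxicity was scored as loss of cellular ATP in N2a cells, a mouse neuroblastoma line. Compounds are applied in a qHTS concentration series for 40 hr at 37 °C.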

Assay [15] can be described thus: Cell Viability - NIH 3T3 (AID 541).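 Note: plate controls were DMSO alone for no effect and tamoxifen positive control for full effect; nearly all actives have a fitted effect of over 25% in size.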 The note with it: NIH 3T3 cell viability, qHTS; activity change, negative = cytotoxicity: at 92.2 µM (top of the series). The gist of the method: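 Cells seeded at 1000/well, rested 5 hr at 37 °C, then dosed and incubated 40 hr at 37 °C. CellTiter-Glo added, 20 min room temperature, luminescence read. AC50 by Hill fit.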
Assay [16] is described as follows: Cell Viability - HUV-EC-C (AID 542). Note: % is set by controls: 0 for no effect and ±100 for the full control effect; nearly all actives have a fitted effect of over 35% in size. The gist of the method: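 Cells were seeded at 1000 per well and incubated 5 hr at 37 °C before compound addition. After 40 hr at 37 °C, CellTiter-Glo reagent was added for 20 min and luminescence read. AC50 values came from Hill-equation modelling.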
Assay [17] is described as follows: Cell Viability - H-4-II-E (AID 543). Note: % is set by controls: 0 for no effect and ±100 for the full control effect; nearly all actives have a fitted effect of over 35% in size. Put shortly: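 Cells seeded at 1500 per well and rested 5 hr; compounds added; 40 hr incubation at 37 °C; CellTiter-Glo added, 20 min at room temperature; luminescence read. Hill-equation fits gave AC50.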
Assay [18] in a line: Cell Viability - Renal Proximal Tubule (AID 545).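 Note: 0% = DMSO only and -100% = 100 µM tamoxifen; nearly all actives have a fitted effect of over 40% in size.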 The note with it: renal proximal tubule cells viability, primary cells of rat origin; at 91.7 µM (top of the series). Put shortly: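 Cytotoxicity is scored as a concentration-dependent drop in cellular ATP in primary rat renal proximal tubule cells exposed for 40 hr. AC50 derives from Hill modelling.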
Assay [19] can be described thus: Cell Viability - Mesenchymal (AID 546).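 Note: cells exposed to compound for 40 hours before reading; 0% = DMSO only and -100% = 100 µM tamoxifen.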 Put shortly:
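Human renal mesenchymal cells (glomerulus-derived), 1000 cells/well, 5 hr 37 °C pre-incubation; compound 40 hr, 37 °C; CellTiter-Glo, 20 min RT; luminescence; AC50 via Hill equation.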

Chain of Glucocorticoid receptor (Homo sapiens) (P04150 whole entry, looked up): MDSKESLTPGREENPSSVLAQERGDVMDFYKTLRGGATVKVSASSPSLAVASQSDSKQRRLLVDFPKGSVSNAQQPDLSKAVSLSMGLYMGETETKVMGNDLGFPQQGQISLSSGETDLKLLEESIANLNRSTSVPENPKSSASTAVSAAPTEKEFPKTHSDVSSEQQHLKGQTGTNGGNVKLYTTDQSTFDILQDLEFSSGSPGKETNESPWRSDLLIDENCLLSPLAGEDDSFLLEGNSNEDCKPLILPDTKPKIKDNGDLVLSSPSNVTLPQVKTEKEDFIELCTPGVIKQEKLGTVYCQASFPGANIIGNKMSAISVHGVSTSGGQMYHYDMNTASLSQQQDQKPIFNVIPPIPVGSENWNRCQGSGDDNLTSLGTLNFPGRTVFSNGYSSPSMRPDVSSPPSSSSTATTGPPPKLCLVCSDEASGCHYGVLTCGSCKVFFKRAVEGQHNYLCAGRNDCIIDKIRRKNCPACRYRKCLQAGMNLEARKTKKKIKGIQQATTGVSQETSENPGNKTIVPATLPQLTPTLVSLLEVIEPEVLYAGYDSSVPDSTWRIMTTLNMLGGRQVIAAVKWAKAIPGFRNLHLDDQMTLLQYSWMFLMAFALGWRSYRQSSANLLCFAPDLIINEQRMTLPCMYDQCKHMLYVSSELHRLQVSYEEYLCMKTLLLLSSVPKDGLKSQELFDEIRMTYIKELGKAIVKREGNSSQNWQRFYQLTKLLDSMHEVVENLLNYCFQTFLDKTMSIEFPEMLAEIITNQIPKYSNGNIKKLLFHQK
Chain of Cytochrome P450 1A2 (Homo sapiens) (P05177 whole entry, looked up): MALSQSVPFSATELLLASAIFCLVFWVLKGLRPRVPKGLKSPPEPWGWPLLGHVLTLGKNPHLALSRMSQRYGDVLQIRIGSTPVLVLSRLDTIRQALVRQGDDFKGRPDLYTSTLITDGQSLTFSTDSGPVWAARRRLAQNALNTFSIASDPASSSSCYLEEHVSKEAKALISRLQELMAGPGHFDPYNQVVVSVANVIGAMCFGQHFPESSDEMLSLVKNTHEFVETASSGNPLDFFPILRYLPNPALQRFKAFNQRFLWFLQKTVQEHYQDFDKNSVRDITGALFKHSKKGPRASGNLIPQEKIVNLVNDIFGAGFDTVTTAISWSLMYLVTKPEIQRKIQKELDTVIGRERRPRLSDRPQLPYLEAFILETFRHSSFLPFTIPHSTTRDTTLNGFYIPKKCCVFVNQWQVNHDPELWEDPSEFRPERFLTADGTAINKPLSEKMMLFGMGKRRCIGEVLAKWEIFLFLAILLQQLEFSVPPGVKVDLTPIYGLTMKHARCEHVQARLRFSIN

Regarding `CC1(C)S[C@@H]2[C@H](NC(=O)C3(N)CCCCC3)C(=O)N2[C@H]1C(=O)O`, the compound was called inactive in assay [1], in assay [3] and in [6]. Moreover, in assay [2], the activity change, negative = inhibition was -19.8%. The Potency in assay [4] and in assay [5] was > 20.6 µM in each case.
For the compound `CN1CCc2c(c3ccccc3n2Cc2ccccc2)C1`, the compound was called inactive in [1], in assay [3] and in [6]. Besides, in [7], the Potency is 5.01 µM (active).
Turning to `CN(CCO)CC(O)Cn1cnc2c1c(=O)n(C)c(=O)n2C` (configuration not stated) (tested in a mixture with another compound), the outcome in assay [1] and in assay [3] was inactive. Further, in [2], the activity change, negative = inhibition was -24.9%.
With `Cn1cc(NC(=O)c2cc(NC(=O)c3cc(NC=O)cn3C)cn2C)cc1C(=O)NCCC(=N)N`, the compound was called inactive in [1] and in assay [3].
As for `CCOC(C)OCC`, the Potency in [8], in assay [9], in [10], in assay [11], in assay [12] and in assay [13] was > 92 µM throughout. In addition, the result in assay [6] and in assay [19] was inactive. The activity change, negative = cytotoxicity in assay [14] was -0.722%; in [15], -3.45%; in [18] it was -8.55%. For the same compound, the Potency entry in assay [16] and in assay [17] was “inactive” in each case.
For `CC(=O)Oc1cccc2c1C(=O)c1c(OC(C)=O)cc(C(=O)O)cc1C2=O`, the compound was called inactive in [1] and in [3]. In addition, the activity change, negative = inhibition in assay [2] is -21.4%. Also, in assay [4], the Potency was > 20.6 µM.
Consider `CCCOc1cc(N)ccc1C(=O)OCCN(CC)CC`, for which the call in [1], in assay [3] and in [6] was inactive. Further, the Potency is 12.6 µM (active) in [7], > 20.6 µM in [4] and > 20.6 µM in assay [5].
In the case of `CCCCC(=O)O[C@H]1CC[C@H]2[C@@H]3CCc4cc(O)ccc4[C@H]3CC[C@]12C`, the result in assay [1] and in [3] was inactive. In assay [4], the Potency was > 20.6 µM.
In the case of `Cn1nnnc1SCC1=C(C(=O)O)N2C(=O)[C@@H](NC(=O)[C@H](O)c3ccccc3)[C@H]2SC1`, the compound was classed as inactive in [1] and in assay [3]. The activity change, negative = inhibition in [2] is 5.92%. Besides, the Potency in assay [4] is > 20.6 µM.
For the compound `CC(C)(C)CC(C)(C)c1ccc(OCCO)cc1`, the Potency in [8], in assay [9], in [12] and in [13] was > 92 µM each time. Further, the compound was called inactive in [6] and in [19]. For the same compound, the activity change, negative = cytotoxicity was -28.8% in assay [15] and -16.5% in assay [18]. The Potency entry in [16] was “inactive”.
On to `CO/N=C(/C(=O)N[C@@H]1C(=O)N2C(C(=O)O)=C(COC(N)=O)CS[C@H]12)c1ccco1`, for which the Potency in [8], in assay [9], in assay [10], in assay [11], in assay [12] and in assay [13] was > 92 µM each time. In addition, the outcome in assay [6] and in assay [19] was inactive. Moreover, the activity change, negative = cytotoxicity in assay [14] was 8.73%; in assay [15] it was -7.55%; in assay [18], 4.36%. The Potency entry in assay [16] and in assay [17] was “inactive” in each case.
Consider `ClC(Cl)Cl`, for which the Potency in assay [8], in [9], in assay [10], in [11], in assay [12] and in [13] was > 92 µM throughout. In addition, the compound was classed as inactive in [6] and in assay [19]. Further, the activity change, negative = cytotoxicity is -12.8% in [14], -17.2% in assay [15] and -11.2% in [18]. The Potency result in assay [16] and in assay [17] was “inactive” each time.
Take `CC(C)O`: the Potency in assay [8], in assay [9], in assay [10], in assay [11], in assay [12] and in assay [13] was > 92 µM throughout. Also, the outcome in assay [6] and in assay [19] was inactive. Moreover, the activity change, negative = cytotoxicity in assay [14] is -11.4%; in assay [18], 5.6%. In addition, the Potency result in assay [16] and in [17] was “inactive” in each case.
As for `Cc1ccc(S(=O)(=O)O)cc1C`, the Potency in assay [8], in assay [9], in assay [10], in assay [11], in [12] and in assay [13] was > 92 µM in each case. Moreover, the compound was called inactive in assay [6] and in [19]. Also, the activity change, negative = cytotoxicity was -7.07% in assay [14] and -15.2% in assay [18]. Moreover, the Potency entry in assay [16] and in assay [17] was “inactive” throughout.
For the compound `CC1=CC(=O)NS(=O)(=O)O1`, the Potency in assay [8], in [9], in assay [10], in assay [11], in assay [12] and in assay [13] was > 92 µM each time. Also, the call in assay [6] and in [19] was inactive. Also, the activity change, negative = cytotoxicity in assay [14] is -19.6%; in assay [15], -8.99%; in [18] it was -8.28%. In addition, the Potency entry in assay [16] and in assay [17] was “inactive” throughout.
With `C[C@H](CCC(=O)O)[C@H]1CC[C@H]2[C@@H]3[C@H](O)C[C@@H]4C[C@H](O)CC[C@]4(C)[C@H]3C[C@H](O)[C@]12C`, the Potency in [8], in [9], in [10], in assay [11], in assay [12] and in assay [13] was > 92 µM each time. Also, the result in assay [6] and in assay [19] was inactive. Further, the activity change, negative = cytotoxicity in assay [14] is -9.32%; in assay [15], -13.2%; in assay [18], 5.01%. Besides, the Potency result in [16] and in assay [17] was “inactive” in each case.
`NC(N)=O`: the Potency in assay [8], in [9], in [10], in [11], in assay [12] and in assay [13] was > 92 µM in each case. The figures for the activity change, negative = cytotoxicity in [14], in assay [15] and in assay [18] were 12.5%, -1.75% and -9.08%, respectively. For the same compound, the Potency result in [16] and in assay [17] was “inactive” in each case. Also, the compound was called inactive in assay [19].
